High-throughput results: PubChem, Broad Institute
FGF22 binding: binders of human FGF22 protein, primary screen, FGF22 synaptogenesis inhibitor project, biophysical, thermal shift, single point. Fibroblast growth factor 22 (Homo sapiens), Q9HCT0. recombinant FGF22 thermal shift, SYPRO orange fluorescence; percent of sucrose octasulfate shift, DMSO zero. activity (Tm shift, normalised), % at 9.99 µM. 340,000 tested, 1.5% active. AID 651658, 2012;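 active = mean Tm shift, scaled 0 neutral to 100 positive control, at about 1.3% or above, every replicate too, limit read from the data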
SIRT5 inh: SIRT5 desuccinylase inhibitors, primary screen, biochemical, fluorescence imaging, single point, set 5; 330,000 tested, 1.1% active; inhibition, % at 15 µM; AID 652115, 2013; NAD-dependent protein deacylase sirtuin-5, mitochondrial (Homo sapiens), Q9NXA8; Purified SirT5, succinyl-peptide AMC, trypsin-coupled fluorescence; in the data active = inhibition above about 15%
Casp6 inh: human caspase-6 inhibitors, primary screen, biochemical, VEID-R110 fluorescence, single point, set 2. purified caspase-6, Z-VEID-R110 cleavage fluorescence. P55212. inhibition, % at 12.5 µM. 350,000 tested, 0.53% active;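 active = mean inhibition across replicates at least about 35%, with every replicate also reaching that limit, limit read from the data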;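 note: 0% = median of neutral control wells and 100% = no fluorescence left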
Target sequence (P55212 24-179 limits assumed): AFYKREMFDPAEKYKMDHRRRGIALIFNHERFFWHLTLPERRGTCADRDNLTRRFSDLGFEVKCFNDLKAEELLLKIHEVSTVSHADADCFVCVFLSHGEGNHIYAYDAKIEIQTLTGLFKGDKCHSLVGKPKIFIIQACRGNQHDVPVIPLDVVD
Target sequence (P55212 194-293 limits assumed): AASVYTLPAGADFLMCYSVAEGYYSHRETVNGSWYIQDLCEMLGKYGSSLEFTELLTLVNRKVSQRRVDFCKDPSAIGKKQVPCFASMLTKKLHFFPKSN
GSIS activator: GLuc luminescence reporter in INS-1E cells, primary screen for activators of glucose-dependent secretion of insulin; INS-1E GLuc reporter insulin secretion, 2-3 h; activation, % at 16.6 µM; 370,000 tested, 0.61% active; AID 743287, 2014;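 active = lowest replicate activation of at least 40%, so every replicate reaches that level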;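 note: 0% = median of neutral control wells and 100% = median of IBMX positive control wells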
ERAP1 inh: human ERAP1 aminopeptidase inhibitors, primary screen, biochemical, single point, plate reader; Endoplasmic reticulum aminopeptidase 1 (Homo sapiens), Q9NZ08; recombinant ERAP1, Leu-AMC fluorescence, 60 min; inhibition, % at 10.7 µM; 340,000 tested, 0.15% active;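 active = mean replicate inhibition of at least 30%, or all replicates individually reaching that 30% level; inactive = mean below 30% and not every replicate reaching it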;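 note: 0% = neutral control wells and 100% = L-leucinethiol positive control wells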
* = called active by the depositor; nt = no result given. A selection: hits, their analogues and other compounds. The true share with any hit is near 3.3%.

SMILES	FGF22 binding	SIRT5 inh	Casp6 inh	GSIS activator	ERAP1 inh
O=C(c1ccccc1F)N1CCCC(N2CCN(Cc3ccc4c(c3)OCO4)CC2)C1 (stereo unspecified)	0	nt	-2	47*	-4
CC(OC(=O)c1ccncc1)C(=O)Nc1cccc([N+](=O)[O-])c1 (stereo unspecified)	43*	-1	-4	10	-1
CCCN1C[C@@H](C)[C@@H](OC)CN(C)C(=O)c2cc(NC(=O)C3CCOCC3)ccc2OC[C@H]1C	0	-1	10	44	-3
O=C(O)CCN1CC2([N+](=O)[O-])C=CC(=O)C([N+](=O)[O-])(C1)C2CC(=O)c1ccccc1 (stereo unspecified)	0	nt	43*	-15	0
C[C@@H]1CCCCO[C@H](CN(C)C(=O)Nc2ccc(F)cc2)[C@H](C)CN([C@H](C)CO)C(=O)c2cc(NC(=O)c3ccncc3)ccc2O1	1	0	-1	6	-2
O=C(C[C@@H]1C[C@H]2c3cc(NC(=O)NC4CCCC4)ccc3O[C@H]2[C@@H](CO)O1)NCc1cccc(F)c1	0	0	1	15	-1
CCSC1=NCCN1S(=O)(=O)c1ccc(Cl)cc1	43*	-2	-4	-12	-2
COc1ccccc1-c1ccc([C@@H]2[C@@H](C#N)N(C(=O)C3CCC3)[C@@H]2CO)cc1	0	1	3	6	0
O=C1[C@@H]2[C@@H](CC(COc3ccccc3)=C3[C@@H](c4ccccc4)OB(O)C[C@@H]32)C(=O)N1Cc1ccccc1	0	6	-1	nt	4
N#C/C(=C(/O)COC(=O)c1ccc(C#N)cc1)c1nc2ccccc2s1	44*	1	-2	-1	1
O=C(O)COc1ccccc1/C=N/Nc1ccc(S(=O)(=O)Nc2ccc(Cl)cc2)cc1[N+](=O)[O-]	0	7	24	6	10
O=C(NCC(c1ccco1)N1CCc2ccccc21)c1ccccc1 (stereo unspecified)	nt	-3	52*	21	-2
CCCCNC(=S)N=Nc1c(O)[nH]c2ccccc12	0	-6	4	-4	-2
CCCNC(=O)N1C[C@@H](C)[C@H](OC)CN(C)C(=O)c2ccc(NS(=O)(=O)CC(F)(F)F)cc2OC[C@@H]1C	0	2	nt	-2	-2
CC(=O)c1cccc(NC(=O)C2CCCN2S(=O)(=O)c2ccccc2C(F)(F)F)c1 (stereo unspecified)	0	nt	-3	-5	-1
O=C(CCCn1c(=S)[nH]c2cc3c(cc2c1=O)OCO3)NCCc1ccc(Cl)cc1	43*	nt	-4	nt	-1
O=C(Nc1cc(F)ccc1F)N1CCCCN2[C@H](C1)[C@H](c1ccc(-c3ccccc3)cc1)[C@@H]2CO	0	3	0	-6	-1
Cc1noc(C)c1S(=O)(=O)N(C)C[C@H]1Oc2ccc(NC(=O)CCCN(C)C)cc2C(=O)N([C@H](C)CO)C[C@@H]1C	nt	nt	nt	15	nt
CO[C@H]1CN(C)C(=O)c2ccc(NC(=O)Nc3cc(F)ccc3F)cc2OC[C@@H](C)N(C)C[C@H]1C	0	-1	1	11	-1
CC(C)(C)C(=O)Nc1nc2c(s1)COc1ccccc1-2	0	13	1	-22	5
CCCNC(=O)C[C@H]1CC[C@H]2[C@H](COc3ccc(NC(=O)NC(C)C)cc3C(=O)N2C)O1	0	-2	-2	12	0
NC1=NC[C@@H](Cc2ccc(O)cc2)N1CCC12CC3CC(CC(C3)C1)C2	nt	nt	2	184*	1
CCOc1ccc(N(C(C)C(=O)Nc2cccnc2)S(C)(=O)=O)cc1 (stereo unspecified)	43*	1	-1	11	-1
COc1ccc(NS(=O)(=O)c2ccc(OCC(=O)N3CCOCC3)cc2)cc1	nt	nt	nt	22	nt
COc1ccccc1NC(=O)Nc1ccc2c(c1)C(=O)N(C)C[C@H](OC)[C@H](C)CN(C)[C@H](C)CO2	nt	19*	nt	1	nt
